Counter-ions that a name gives are not always drawn.

In this assay the test system is thyroid hormone receptor (endogenous TRα and TRβ). Further details: species or system GH3-TRE-Luc (rat pituitary); GH3-TRE-Luc luciferase reporter, antagonist mode against 1 nM T3, loss of signal, qHTS. As to conditions: read-out: Average AC50 (uM) GH3-TRE-Antag, antagonist mode, 1 nM T3, no GH3 cytotoxicity hit, Average AC50 (uM) GH3-TRE-Antag, 24 h.
As for `CCCCCCCCCCCCOS(=O)(=O)O` [Ammonium dodecyl sulfate], the AC50 stood at 80.2 µM.

As for `Nc1ccc2cc3ccc(N)cc3nc2c1` [Proflavin hydrochloride], the AC50 stood at 3.25 µM.

In the case of `CCCCCCCCCCCCOS(=O)(=O)O` [Sodium dodecyl sulfate], the AC50 was above 50 µM.

Consider `N=C(N)NC(=O)c1nc(Cl)c(N)nc1N` [Amiloride hydrochloride], for which the AC50 amounted to 56.7 µM.

Values taken from article PMC6792352, “Limited Chemical Structural Diversity Found to Modulate Thyroid Hormone Receptor in the Tox21 Chemical Library” (Environmental Health Perspectives, 2019).
